The values that follow come from PubChem BioAssay (EPA / NIEHS).

Calls of active or inactive are those of the source. The calls were made as follows: active = hit-call score of the fitted dose curve at least 0.9, where 1 is the maximum; inactive = score below 0.9.

Holding throughout (details): mRNA level, 48 h; actives raise or lower the signal
Read-out in experiment [1]: Tumor necrosis factor receptor superfamily member 6 (Homo sapiens) (UniProt P25445)
Description: LTEA_HepaRG_FAS: Life Technologies and Expression Analysis (LTEA) Assay for Fas cell surface death receptor (FAS) using HepaRG (AID 2283447). The method, boiled down:
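FAS transcript level was measured by TaqMan qRT-PCR against three housekeeping genes after 48 h chemical exposure. Cells were HepaRG, 0.5% DMSO vehicle, with a top concentration of 100 uM and half-log dilutions over eight points, in duplicate.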

Read-out in experiment [2]: Fatty acid synthase (Homo sapiens) (UniProt P49327)
Kind of experiment: LTEA_HepaRG_FASN: Life Technologies and Expression Analysis (LTEA) Assay for Fatty Acid Synthase (FASN) using HepaRG (AID 2283448). Put shortly: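 In human HepaRG cultures, 48 h chemical exposure (up to 100 uM, 0.5% DMSO) preceded TaqMan qRT-PCR of FASN.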

Read-out in experiment [3]: Cyclin D2 (CCND2), CCND2 (gene 894)
Description: LTEA_HepaRG_CCND2: Life Technologies and Expression Analysis (LTEA) Assay for Cyclin D2 (CCND2) using HepaRG (AID 2283449). The method, boiled down:
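CCND2 transcript levels, quantified by qRT-PCR and normalised to three housekeeping genes, were fitted bidirectionally against 0.5% DMSO. HepaRG cultures were dosed 48 h in duplicate with an 8-point half-log series up to 100 uM.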

Read-out in experiment [4]: Cyclin Dependent Kinase Inhibitor 1A (CDKN1A), CDKN1A (gene 1026)
Kind of experiment: LTEA_HepaRG_CDKN1A: Life Technologies and Expression Analysis (LTEA) Assay for Cyclin Dependent Kinase Inhibitor 1A (CDKN1A) using HepaRG (AID 2283450). The method, boiled down: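 Differentiated HepaRG cells in serum-free induction medium, exposed 48 h in duplicate to eight half-log concentrations up to 100 uM in 0.5% DMSO. mRNA measured by TaqMan qRT-PCR, normalized to ACTB, GAPDH, POLR2A; bidirectional fit versus DMSO.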

Read-out in experiment [5]: catalase (CAT), CAT (gene 847)
Description: LTEA_HepaRG_CAT: Life Technologies and Expression Analysis (LTEA) Assay for catalase (CAT) using HepaRG (AID 2283452).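 As to AC50: TaqMan qRT-PCR signal normalized to ACTB GAPDH and POLR2A housekeeping genes.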 Put shortly:
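Expression of CAT was quantified by TaqMan qRT-PCR with ACTB/GAPDH/POLR2A normalization after 48 h chemical exposure of HepaRG. Eight-point half-log series, top 100 uM, in 0.5% DMSO; gain or loss fitted against vehicle.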

Read-out in experiment [6]: flavin-containing dimethylaniline monooxygenases 3 (FMO3), FMO3 (gene 2328)
Description: LTEA_HepaRG_FMO3: Life Technologies and Expression Analysis (LTEA) Assay for flavin-containing dimethylaniline monooxygenases 3 (FMO3) using HepaRG (AID 2283453). Put shortly: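 Eight-point concentration-response in serum-free HepaRG cultures (top 100 uM, 0.5% DMSO, 48 h). Read-out: FMO3 mRNA level normalized to three endogenous control genes, fitted bidirectionally versus vehicle.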

Read-out in experiment [7]: Cytochrome P450 (CYP1A1), CYP1A1 (gene 1543)
Kind of experiment: LTEA_HepaRG_CYP1A1: Life Technologies and Expression Analysis (LTEA) Assay for Cytochrome P450 (CYP1A1) using HepaRG (AID 2283454). Put shortly:
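Differentiated human HepaRG cells, after 48 h plating, exposed in duplicate for 48 h in serum-free induction medium to 8 half-log concentrations up to 100 uM in 0.5% DMSO. CYP1A1 mRNA by qRT-PCR, normalized to ACTB/GAPDH/POLR2A; bidirectional fit versus DMSO.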

Read-out in experiment [8]: Forkhead box O1 (FOXO1), FOXO1 (gene 2308)
Kind of experiment: LTEA_HepaRG_FOXO1: Life Technologies and Expression Analysis (LTEA) Assay for Forkhead box O1 (FOXO1) using HepaRG (AID 2283456). The method, boiled down:
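FOXO1 transcript quantified by qRT-PCR after 48 h chemical exposure (top 100 uM, half-log steps, 0.5% DMSO) of HepaRG cells, housekeeping-normalized (ACTB/GAPDH/POLR2A). Changes fitted in both directions relative to vehicle.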

Read-out in experiment [9]: growth arrest and DNA damage 45 (GADD45A), GADD45A (gene 1647)
Kind of experiment: LTEA_HepaRG_GADD45A: Life Technologies and Expression Analysis (LTEA) Assay for growth arrest and DNA damage 45 (GADD45A) using HepaRG (AID 2283458). The method, boiled down:
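Eight-point concentration-response in HepaRG cells: 48 h chemical exposure, 0.5% DMSO vehicle, top dose 100 uM. Normalized qRT-PCR mRNA readout with bidirectional fitting relative to DMSO.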

Read-out in experiment [10]: Forkhead box O3 (FOXO3), FOXO3 (gene 2309)
Description: LTEA_HepaRG_FOXO3: Life Technologies and Expression Analysis (LTEA) Assay for Forkhead box O3 (FOXO3) using HepaRG (AID 2283459). The method, boiled down: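 FOXO3 transcript measured by qRT-PCR (normalized to ACTB, GAPDH, POLR2A) after 48 h exposure of HepaRG cells in serum-free induction medium. Duplicates, eight half-log concentrations up to 100 uM, 0.5% DMSO; gain or loss fitted against DMSO.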

Read-out in experiment [11]: ABC Transporter (ABCB1), ABCB1 (gene 5243)
Kind of experiment: LTEA_HepaRG_ABCB1: Life Technologies and Expression Analysis (LTEA) Assay for ABC Transporter (ABCB1) using HepaRG (AID 2283460). Put shortly: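 ABCB1 transcript level measured by TaqMan qRT-PCR against three housekeeping genes after 48 h chemical exposure of differentiated HepaRG cells. Top concentration 100 uM, half-log steps, eight points, 0.5% DMSO vehicle; bidirectional fit relative to DMSO.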

Read-out in experiment [12]: growth arrest and DNA damage 45 (GADD45B), GADD45B (gene 4616)
Kind of experiment: LTEA_HepaRG_GADD45B: Life Technologies and Expression Analysis (LTEA) Assay for growth arrest and DNA damage 45 (GADD45B) using HepaRG (AID 2283461). Put shortly:
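Differentiated human HepaRG cells in serum-free induction medium exposed 48 h in duplicate to eight concentrations, top 100 uM, half-log steps, 0.5% DMSO. GADD45B mRNA by TaqMan qRT-PCR, normalized to ACTB, GAPDH, POLR2A; bidirectional fit versus DMSO.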

Read-out in experiment [13]: ABC Transporter (ABCC3), ABCC3 (gene 8714)
Description: LTEA_HepaRG_ABCC3: Life Technologies and Expression Analysis (LTEA) Assay for ABC Transporter (ABCC3) using HepaRG (AID 2283462). Put shortly: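 Differentiated human HepaRG cells exposed 48 h in serum-free induction medium, 0.5% DMSO vehicle, 8-point half-log series to 100 uM in duplicate. ABCC3 mRNA by qRT-PCR, normalised to ACTB, GAPDH, POLR2A; bidirectional fit vs DMSO.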

Read-out in experiment [14]: Broad substrate specificity ATP-binding cassette transporter ABCG2 (Homo sapiens) (UniProt Q9UNQ0)
Description: LTEA_HepaRG_ABCG2: Life Technologies and Expression Analysis (LTEA) Assay for ABC Transporter (ABCG2) using HepaRG (AID 2283465). The method, boiled down: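 ABCG2 transcript was quantified by TaqMan qRT-PCR against three housekeeping genes in HepaRG cells. Cells were treated in duplicate for 48 h across an 8-point half-log series up to 100 uM, with 0.5% DMSO vehicle. Gain or loss versus DMSO was fit.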

Read-out in experiment [15]: ATP-citrate lyase (ACLY), ACLY (gene 47)
Kind of experiment: LTEA_HepaRG_ACLY: Life Technologies and Expression Analysis (LTEA) Assay for ATP-citrate lyase (ACLY) using HepaRG (AID 2283466). Put shortly:
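ACLY mRNA quantified by qRT-PCR on Fluidigm arrays against three housekeeping genes, after 48 h chemical treatment of HepaRG cells (top concentration 100 uM, half-log steps, 0.5% DMSO vehicle). Up- or down-regulation fitted relative to DMSO.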

Read-out in experiment [16]: ABC Transporter (ABCB11), ABCB11 (gene 8647)
Description: LTEA_HepaRG_ABCB11: Life Technologies and Expression Analysis (LTEA) Assay for ABC Transporter (ABCB11) using HepaRG (AID 2283463). The method, boiled down: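 ABCB11 transcript levels quantified by TaqMan qRT-PCR against three housekeeping genes after 48 h chemical exposure of HepaRG cultures. Concentrations up to 100 uM in half-log steps, 0.5% DMSO vehicle; both induction and suppression scored.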

Read-out in experiment [17]: ABC Transporter (ABCC2), ABCC2 (gene 1244)
Description: LTEA_HepaRG_ABCC2: Life Technologies and Expression Analysis (LTEA) Assay for ABC Transporter (ABCC2) using HepaRG (AID 2283464). The method, boiled down:
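Differentiated HepaRG cells in serum-free induction medium exposed 48 h to eight half-log concentrations up to 100 uM, 0.5% DMSO, in duplicate. ABCC2 mRNA measured by qRT-PCR (TaqMan, Fluidigm), normalized to ACTB, GAPDH and POLR2A. Fitted in both directions against DMSO.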

The term AC50 denotes the midpoint of the concentration-response curve, whichever way the signal moves.

Chain of Fatty acid synthase (Homo sapiens) (P49327 whole entry, looked up): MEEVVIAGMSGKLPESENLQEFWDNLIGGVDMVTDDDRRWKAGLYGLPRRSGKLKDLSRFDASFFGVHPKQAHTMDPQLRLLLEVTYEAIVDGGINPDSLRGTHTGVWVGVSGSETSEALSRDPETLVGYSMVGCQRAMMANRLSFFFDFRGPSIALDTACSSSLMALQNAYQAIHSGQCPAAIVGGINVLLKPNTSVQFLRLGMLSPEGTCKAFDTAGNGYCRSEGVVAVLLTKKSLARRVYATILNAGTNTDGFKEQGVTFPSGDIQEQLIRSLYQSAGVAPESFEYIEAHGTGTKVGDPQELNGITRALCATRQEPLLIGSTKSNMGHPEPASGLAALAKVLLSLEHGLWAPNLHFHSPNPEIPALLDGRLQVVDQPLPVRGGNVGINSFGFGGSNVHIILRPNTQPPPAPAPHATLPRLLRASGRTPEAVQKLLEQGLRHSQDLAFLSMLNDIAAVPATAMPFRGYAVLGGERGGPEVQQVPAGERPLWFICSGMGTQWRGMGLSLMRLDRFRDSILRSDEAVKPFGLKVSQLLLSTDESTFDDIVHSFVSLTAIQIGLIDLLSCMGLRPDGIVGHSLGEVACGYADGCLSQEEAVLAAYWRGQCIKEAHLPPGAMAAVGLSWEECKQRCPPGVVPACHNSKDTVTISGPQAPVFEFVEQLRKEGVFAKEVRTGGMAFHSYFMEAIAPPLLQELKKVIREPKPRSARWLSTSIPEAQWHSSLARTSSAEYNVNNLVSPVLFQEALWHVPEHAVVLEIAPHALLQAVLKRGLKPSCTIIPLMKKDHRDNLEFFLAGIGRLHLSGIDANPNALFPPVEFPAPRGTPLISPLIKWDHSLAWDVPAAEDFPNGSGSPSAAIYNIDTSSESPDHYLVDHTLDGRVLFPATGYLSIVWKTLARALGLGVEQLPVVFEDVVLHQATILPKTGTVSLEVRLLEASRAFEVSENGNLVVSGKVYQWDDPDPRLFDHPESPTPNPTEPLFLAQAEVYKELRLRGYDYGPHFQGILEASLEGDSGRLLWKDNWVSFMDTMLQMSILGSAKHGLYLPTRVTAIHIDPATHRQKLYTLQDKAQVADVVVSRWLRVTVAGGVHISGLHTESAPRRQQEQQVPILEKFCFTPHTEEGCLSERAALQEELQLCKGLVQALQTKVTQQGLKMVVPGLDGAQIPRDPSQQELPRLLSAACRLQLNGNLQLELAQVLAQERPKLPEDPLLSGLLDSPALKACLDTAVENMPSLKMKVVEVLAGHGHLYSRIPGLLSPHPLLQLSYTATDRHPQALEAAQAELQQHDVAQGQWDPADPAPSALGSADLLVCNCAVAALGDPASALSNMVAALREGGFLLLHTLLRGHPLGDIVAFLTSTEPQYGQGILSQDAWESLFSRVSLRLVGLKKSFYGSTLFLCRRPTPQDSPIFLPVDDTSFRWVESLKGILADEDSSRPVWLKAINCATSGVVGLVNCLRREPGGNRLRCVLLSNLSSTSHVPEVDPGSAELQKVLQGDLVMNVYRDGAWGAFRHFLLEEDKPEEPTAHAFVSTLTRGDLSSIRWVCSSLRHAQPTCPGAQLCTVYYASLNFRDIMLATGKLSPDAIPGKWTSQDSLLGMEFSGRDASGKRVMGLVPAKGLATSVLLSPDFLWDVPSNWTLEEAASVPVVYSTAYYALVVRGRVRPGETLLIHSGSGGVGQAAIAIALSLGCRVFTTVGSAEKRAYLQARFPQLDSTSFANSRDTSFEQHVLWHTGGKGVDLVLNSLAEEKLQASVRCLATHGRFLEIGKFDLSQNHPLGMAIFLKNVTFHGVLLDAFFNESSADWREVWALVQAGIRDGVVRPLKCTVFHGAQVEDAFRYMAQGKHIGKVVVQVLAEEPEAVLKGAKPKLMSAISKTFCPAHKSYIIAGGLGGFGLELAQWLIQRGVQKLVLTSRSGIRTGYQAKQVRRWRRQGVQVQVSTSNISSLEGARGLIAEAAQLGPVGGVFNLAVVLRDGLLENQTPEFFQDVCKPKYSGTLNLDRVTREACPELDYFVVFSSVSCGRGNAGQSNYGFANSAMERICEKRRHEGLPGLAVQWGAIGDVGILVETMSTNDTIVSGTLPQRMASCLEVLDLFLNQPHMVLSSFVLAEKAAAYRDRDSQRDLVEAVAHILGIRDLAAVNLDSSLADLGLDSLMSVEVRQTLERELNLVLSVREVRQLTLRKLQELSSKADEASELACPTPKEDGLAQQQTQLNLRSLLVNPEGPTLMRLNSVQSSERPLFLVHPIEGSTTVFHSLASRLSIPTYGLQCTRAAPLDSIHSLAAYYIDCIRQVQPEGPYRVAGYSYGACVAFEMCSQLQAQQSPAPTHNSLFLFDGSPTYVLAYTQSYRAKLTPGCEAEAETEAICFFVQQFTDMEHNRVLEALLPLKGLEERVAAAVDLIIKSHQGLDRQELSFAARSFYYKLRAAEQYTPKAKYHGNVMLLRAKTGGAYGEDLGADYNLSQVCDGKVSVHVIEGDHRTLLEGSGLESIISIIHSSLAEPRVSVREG
Chain of Broad substrate specificity ATP-binding cassette transporter ABCG2 (Homo sapiens) (Q9UNQ0 whole entry, looked up): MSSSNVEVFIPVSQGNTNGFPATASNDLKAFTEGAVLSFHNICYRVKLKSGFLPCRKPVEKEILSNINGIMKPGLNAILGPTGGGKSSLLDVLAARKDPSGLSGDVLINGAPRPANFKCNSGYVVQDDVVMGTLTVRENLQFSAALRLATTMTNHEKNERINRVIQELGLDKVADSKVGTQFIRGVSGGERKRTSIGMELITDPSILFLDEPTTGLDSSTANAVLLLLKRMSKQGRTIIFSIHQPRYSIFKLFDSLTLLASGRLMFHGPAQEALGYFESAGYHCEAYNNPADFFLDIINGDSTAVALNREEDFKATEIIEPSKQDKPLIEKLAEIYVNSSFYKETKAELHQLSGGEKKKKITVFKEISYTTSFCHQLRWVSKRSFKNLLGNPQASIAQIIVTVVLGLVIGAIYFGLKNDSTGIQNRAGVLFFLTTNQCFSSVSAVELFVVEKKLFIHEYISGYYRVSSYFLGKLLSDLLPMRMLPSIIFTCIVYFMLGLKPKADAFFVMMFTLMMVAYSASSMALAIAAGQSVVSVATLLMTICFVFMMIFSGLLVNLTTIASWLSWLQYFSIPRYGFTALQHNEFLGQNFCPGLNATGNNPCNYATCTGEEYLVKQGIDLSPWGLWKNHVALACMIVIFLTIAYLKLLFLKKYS

Regarding `CCCCCCCCCCCCCCCC`, the outcome in experiment [1], in experiment [2], in experiment [3], in [4], in experiment [5] and in [6] was inactive. Also, the compound was called inactive in [8], in experiment [9], in [10], in experiment [11], in experiment [12] and in experiment [13]. In addition, the compound was classed as inactive in [14] and in [15]. Moreover, the AC50 in experiment [7] was 50 µM (active).
For the compound `Nc1nc(N)c2nc(CNc3ccc(C(=O)N[C@@H](CCC(=O)O)C(=O)O)cc3)cnc2n1`, the call in experiment [1], in experiment [3], in experiment [4], in [5], in experiment [6] and in [7] was inactive. For the same compound, the compound was called inactive in experiment [8], in [9], in experiment [10], in experiment [11], in [12] and in experiment [13]. Also, the compound was classed as inactive in experiment [14] and in experiment [15]. Further, the half-maximal activity concentration (AC50) in experiment [2] was 0.0999 µM (active); in [16], 0.104 µM (active).
Take `CNC(=O)[C@H]1O[C@@H](n2cnc3c(NCc4cc(Cl)ccc4OCc4cc(C)no4)ncnc32)[C@H](O)[C@@H]1N`: the compound was called inactive in experiment [1], in experiment [2], in experiment [3], in experiment [4], in experiment [5] and in experiment [6]. For the same compound, the call in experiment [7], in experiment [8], in experiment [9], in experiment [10], in experiment [11] and in experiment [12] was inactive. Moreover, the compound was classed as inactive in experiment [13], in experiment [16], in experiment [17], in [14] and in [15].
Take `Nc1ccccc1N`: the half-maximal activity concentration (AC50) in experiment [1] is 50 µM (active); in experiment [2] it was 71.4 µM (active); in experiment [4], 50 µM (active); in experiment [5], 61.7 µM (active); in [6], 63.7 µM (active); in [7], 3.28 µM (active). Besides, the concentration at half-maximal activity (AC50) was 82.2 µM (active) in [8]; 50 µM (active) in experiment [9]; 63.3 µM (active) in [10]; 68.9 µM (active) in experiment [11]; 50 µM (active) in [12]; 71.9 µM (active) in [13]. Further, the call in experiment [14] was inactive.
